Measured values from the supplement of paper PMC10849652.
The full data set covers some 7,900 targets. This sample favours those with a hit. About 0.6% of all pairs of compound and target were hits. Unmarked numbers belong to inactive results.

Columns and labels:
Assay in all cases: log2 fold change, soluble protein after heating vs DMSO (PISA); higher = thermal stabilisation; K562 cells, 10 uM, 30 min; active = over 0.2 and 3.5 SD of the protein, either way, in both replicates (recomputed)
erlotinib = compound: C#Cc1cccc(Nc2ncnc3cc(OCCOC)c(OCCOC)cc23)c1 [erlotinib]
How it was run: (§1)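 Aliquots of K562 cells (2×10^6 cells/mL) treated with 10 μM compound for 30 min were heated for 3 min over 48°C-58°C. After pooling and extraction in PBS with 0.5% NP-40 at 4°C, soluble protein from a 21,000xg, 90 min spin was quantified by TMTpro 16plex LC-MS/MS with channel sums equalised. Thermal stability is expressed against control samples, from duplicates, as a log2 fold change.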

[1] = compound: C/C(=N\NC(=O)C1=CC(=CC=C1)S(=O)(=O)N2CCOCC2)/C3=C(C=CC(=C3)Cl)O
How it was run: as §1

[2] = compound: C1=CC(=C(C=C1Cl)C2=NC3=NC=CN=C3C(=N2)NC4=CC=NC=C4)F
How it was run: as §1

[3] = compound: C1=CC(=CC=C1C2=NC3=C(N2)C=C(C=C3)C(=O)N)OC4=CC=C(C=C4)Cl
How it was run: as §1

[4] = compound: C1=CC2=C(C=CC(=C2)/C=C\3/C(=O)NC(=NCC4=CC=CS4)S3)N=C1
How it was run: as §1

[5] = compound: C1=CC2=NC=CN=C2C=C1/C=C/3\C(=O)NC(=O)S3
How it was run: as §1

[6] = compound: C1=CC=C(C=C1)C2=NC(=C(N2)C3=CC=NC=C3)C4=CC(=C(C=C4)Cl)O
How it was run: as §1

[7] = compound: C1=CC=C2C(=C1)C3=NNC4=CC=CC(=C43)C2=O
How it was run: as §1

[8] = compound: C1CCN(C1)C(=O)NC2=CC=CC(=C2)NC3=NC=C(C(=N3)NCCC4=CN=CN4)Br
How it was run: as §1

[9] = compound: C1CN(CCC1(CC2=CC=C(C=C2)Cl)N)C3=NC=NC4=C3C=CN4
How it was run: as §1

IRAK-1-4 Inhibitor I = compound: C1COCCN1CCN2C3=CC=CC=C3N=C2NC(=O)C4=CC(=CC=C4)[N+](=O)[O-] [IRAK-1-4 Inhibitor I]
How it was run: as §1

ibrutinib = compound: C=CC(=O)N1CCC[C@@H](n2nc(-c3ccc(Oc4ccccc4)cc3)c3c(N)ncnc32)C1 [ibrutinib]
How it was run: as §1

[10] = compound: CC(=O)c1cnc2ccc(-c3cc(Cl)c(O)c(Cl)c3)nc2c1N[C@H]1CC[C@H](CN(C)C)CC1
How it was run: as §1

ralimetinib = compound: CC(C)(C)Cn1c(N)nc2ccc(-c3[nH]c(C(C)(C)C)nc3-c3ccc(F)cc3)nc21 [ralimetinib]
How it was run: as §1

[11] = compound: CC(C)(O)CC(=O)NCCn1ccc2ncnc(Nc3ccc(Oc4cccc(C(F)(F)F)c4)c(Cl)c3)c21
How it was run: as §1

[12] = compound: CC(C)C1=C2N=C(C=C(N2N=C1)NCC3=CC=CC=C3)NCCCCCCN
How it was run: as §1

[13] = compound: CC(C)C[C@@H](C=O)NC(=O)[C@H](CC(C)C)NC(=O)[C@H](CC(C)C)NC(=O)OCc1ccccc1
How it was run: as §1

pinometostat = compound: CC(C)N(C[C@H]1O[C@@H](n2cnc3c(N)ncnc32)[C@H](O)[C@@H]1O)[C@H]1C[C@@H](CCc2nc3cc(C(C)(C)C)ccc3[nH]2)C1 [pinometostat]
How it was run: as §1

[14] = compound: CC1=C(C(CC(=O)N1)C2=CC=C(C=C2)C(F)(F)F)C(=O)NC3=C(C=C4C(=C3)C=NN4)F
How it was run: as §1

[15] = compound: CC1=C(C2=C(C=C1)C(=O)C3=CC=CC=C3N2CCCN)C
How it was run: as §1

Sequence of UniProt Q9HAV4 (Q9HAV4 whole entry, looked up): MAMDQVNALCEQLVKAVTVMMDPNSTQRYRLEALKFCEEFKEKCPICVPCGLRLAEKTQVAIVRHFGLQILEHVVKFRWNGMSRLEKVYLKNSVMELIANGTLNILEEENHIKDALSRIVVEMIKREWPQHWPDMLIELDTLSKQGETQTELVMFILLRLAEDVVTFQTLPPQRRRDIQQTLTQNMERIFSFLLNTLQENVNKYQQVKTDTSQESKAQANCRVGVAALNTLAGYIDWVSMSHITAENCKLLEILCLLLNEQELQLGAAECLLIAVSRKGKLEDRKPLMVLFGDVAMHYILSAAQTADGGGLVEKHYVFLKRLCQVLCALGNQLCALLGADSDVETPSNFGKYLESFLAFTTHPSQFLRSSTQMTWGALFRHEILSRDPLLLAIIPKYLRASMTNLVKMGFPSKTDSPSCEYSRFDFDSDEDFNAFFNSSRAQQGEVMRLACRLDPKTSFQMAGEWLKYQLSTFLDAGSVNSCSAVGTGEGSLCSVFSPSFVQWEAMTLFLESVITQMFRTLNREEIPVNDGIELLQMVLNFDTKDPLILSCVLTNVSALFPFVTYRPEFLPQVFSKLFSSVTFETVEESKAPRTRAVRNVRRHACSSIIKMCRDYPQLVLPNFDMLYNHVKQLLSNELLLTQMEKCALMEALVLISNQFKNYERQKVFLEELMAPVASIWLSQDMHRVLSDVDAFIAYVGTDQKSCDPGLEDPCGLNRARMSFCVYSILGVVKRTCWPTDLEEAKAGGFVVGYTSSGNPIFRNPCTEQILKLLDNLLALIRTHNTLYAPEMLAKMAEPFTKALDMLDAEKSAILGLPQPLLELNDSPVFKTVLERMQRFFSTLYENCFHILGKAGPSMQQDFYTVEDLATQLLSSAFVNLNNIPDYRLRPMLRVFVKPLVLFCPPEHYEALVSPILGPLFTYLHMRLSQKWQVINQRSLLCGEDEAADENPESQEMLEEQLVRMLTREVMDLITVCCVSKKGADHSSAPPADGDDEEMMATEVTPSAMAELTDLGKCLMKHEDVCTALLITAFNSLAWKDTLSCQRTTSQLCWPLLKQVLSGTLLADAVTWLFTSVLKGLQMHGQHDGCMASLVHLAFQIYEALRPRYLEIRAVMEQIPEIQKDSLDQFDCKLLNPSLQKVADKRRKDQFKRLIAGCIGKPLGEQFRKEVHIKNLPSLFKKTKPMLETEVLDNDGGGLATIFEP
Sequence of UniProt O60784 (O60784 whole entry, looked up): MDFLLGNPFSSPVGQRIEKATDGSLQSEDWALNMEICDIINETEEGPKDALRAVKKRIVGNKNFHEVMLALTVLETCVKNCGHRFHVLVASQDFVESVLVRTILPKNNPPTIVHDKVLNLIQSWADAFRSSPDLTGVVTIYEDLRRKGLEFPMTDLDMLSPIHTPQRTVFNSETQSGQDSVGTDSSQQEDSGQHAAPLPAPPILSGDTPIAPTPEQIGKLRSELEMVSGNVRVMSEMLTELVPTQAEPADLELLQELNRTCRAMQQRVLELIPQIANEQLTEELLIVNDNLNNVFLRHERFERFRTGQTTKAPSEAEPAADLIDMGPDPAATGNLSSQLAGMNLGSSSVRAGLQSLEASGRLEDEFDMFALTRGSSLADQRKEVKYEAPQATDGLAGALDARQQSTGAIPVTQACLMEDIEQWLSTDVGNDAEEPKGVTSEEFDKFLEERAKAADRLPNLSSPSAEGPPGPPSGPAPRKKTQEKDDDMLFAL
Sequence of UniProt O43396 (O43396 whole entry, looked up): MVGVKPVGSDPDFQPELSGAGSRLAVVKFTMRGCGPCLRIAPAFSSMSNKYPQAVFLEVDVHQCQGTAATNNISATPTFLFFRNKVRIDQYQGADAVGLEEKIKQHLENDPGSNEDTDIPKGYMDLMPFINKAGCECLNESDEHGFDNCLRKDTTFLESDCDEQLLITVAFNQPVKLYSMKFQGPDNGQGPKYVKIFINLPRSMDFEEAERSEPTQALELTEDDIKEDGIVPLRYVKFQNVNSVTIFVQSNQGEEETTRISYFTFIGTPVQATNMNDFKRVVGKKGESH
Sequence of UniProt Q9UEU0 (Q9UEU0 whole entry, looked up): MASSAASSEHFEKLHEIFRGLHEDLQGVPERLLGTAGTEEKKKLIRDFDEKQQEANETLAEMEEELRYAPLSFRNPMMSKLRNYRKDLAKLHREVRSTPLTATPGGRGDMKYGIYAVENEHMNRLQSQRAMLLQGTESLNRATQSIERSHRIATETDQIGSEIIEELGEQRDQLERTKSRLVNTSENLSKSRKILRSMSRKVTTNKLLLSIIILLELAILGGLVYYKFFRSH
Sequence of UniProt Q9H4A3 (Q9H4A3 whole entry, looked up): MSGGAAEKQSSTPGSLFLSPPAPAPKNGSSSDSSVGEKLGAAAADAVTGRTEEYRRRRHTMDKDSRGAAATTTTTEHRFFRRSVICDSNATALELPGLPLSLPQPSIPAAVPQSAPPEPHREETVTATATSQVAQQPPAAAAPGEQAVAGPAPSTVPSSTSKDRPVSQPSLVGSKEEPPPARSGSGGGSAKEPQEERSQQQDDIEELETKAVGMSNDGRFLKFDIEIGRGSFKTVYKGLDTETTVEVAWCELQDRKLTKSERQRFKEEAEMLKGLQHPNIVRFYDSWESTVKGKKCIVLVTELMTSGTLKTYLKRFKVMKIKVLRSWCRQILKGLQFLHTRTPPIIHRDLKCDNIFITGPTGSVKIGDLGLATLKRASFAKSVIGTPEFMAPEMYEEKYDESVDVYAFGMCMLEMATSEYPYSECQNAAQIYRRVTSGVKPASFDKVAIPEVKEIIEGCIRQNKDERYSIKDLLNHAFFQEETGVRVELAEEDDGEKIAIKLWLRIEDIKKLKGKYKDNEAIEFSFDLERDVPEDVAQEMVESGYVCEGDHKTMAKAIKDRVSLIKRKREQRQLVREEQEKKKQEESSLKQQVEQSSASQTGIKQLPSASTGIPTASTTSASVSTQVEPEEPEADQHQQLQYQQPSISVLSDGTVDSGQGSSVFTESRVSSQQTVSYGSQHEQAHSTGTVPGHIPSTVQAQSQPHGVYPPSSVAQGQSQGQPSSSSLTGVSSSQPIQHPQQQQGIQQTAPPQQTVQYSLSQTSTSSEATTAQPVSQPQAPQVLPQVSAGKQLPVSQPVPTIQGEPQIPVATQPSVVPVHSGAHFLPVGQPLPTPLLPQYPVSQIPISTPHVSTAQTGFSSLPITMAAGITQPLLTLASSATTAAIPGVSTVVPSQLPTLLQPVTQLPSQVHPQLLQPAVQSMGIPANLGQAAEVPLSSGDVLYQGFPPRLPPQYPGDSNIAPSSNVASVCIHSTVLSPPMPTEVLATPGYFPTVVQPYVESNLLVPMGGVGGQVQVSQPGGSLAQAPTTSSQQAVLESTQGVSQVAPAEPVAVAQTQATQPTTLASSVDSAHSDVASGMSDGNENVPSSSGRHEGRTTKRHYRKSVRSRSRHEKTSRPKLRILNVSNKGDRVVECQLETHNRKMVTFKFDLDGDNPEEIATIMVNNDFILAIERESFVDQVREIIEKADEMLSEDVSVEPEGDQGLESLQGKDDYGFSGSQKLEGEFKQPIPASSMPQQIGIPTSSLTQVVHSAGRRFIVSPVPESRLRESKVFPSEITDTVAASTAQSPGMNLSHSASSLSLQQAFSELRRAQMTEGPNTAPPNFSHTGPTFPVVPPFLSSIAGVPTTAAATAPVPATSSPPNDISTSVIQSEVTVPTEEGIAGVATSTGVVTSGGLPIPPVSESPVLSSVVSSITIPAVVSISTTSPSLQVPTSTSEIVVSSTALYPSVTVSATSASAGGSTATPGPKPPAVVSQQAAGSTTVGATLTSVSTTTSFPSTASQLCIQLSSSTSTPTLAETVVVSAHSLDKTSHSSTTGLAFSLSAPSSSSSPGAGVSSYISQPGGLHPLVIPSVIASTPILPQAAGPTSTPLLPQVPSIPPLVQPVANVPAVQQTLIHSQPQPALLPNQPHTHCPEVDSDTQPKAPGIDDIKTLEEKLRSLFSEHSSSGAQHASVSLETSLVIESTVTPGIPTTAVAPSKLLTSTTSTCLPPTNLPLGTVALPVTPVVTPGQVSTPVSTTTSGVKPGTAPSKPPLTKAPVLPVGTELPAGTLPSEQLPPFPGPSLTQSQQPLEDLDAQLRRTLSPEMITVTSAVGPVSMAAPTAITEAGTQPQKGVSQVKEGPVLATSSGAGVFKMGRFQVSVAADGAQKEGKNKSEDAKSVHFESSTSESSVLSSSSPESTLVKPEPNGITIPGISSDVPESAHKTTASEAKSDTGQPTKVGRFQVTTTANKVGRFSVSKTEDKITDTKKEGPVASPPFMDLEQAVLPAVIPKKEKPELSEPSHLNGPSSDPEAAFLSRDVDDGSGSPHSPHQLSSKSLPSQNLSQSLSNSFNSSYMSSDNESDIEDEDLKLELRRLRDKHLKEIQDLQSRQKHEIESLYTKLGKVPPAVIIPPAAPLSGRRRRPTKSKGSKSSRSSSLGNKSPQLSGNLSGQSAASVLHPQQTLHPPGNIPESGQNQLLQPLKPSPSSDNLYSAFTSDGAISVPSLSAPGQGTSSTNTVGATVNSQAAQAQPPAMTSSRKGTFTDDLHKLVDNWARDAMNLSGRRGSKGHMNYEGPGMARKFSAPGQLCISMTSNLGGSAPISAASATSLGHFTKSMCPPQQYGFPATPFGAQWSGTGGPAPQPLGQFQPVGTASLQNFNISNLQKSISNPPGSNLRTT
Sequence of UniProt Q9UGM6 (Q9UGM6 whole entry, looked up): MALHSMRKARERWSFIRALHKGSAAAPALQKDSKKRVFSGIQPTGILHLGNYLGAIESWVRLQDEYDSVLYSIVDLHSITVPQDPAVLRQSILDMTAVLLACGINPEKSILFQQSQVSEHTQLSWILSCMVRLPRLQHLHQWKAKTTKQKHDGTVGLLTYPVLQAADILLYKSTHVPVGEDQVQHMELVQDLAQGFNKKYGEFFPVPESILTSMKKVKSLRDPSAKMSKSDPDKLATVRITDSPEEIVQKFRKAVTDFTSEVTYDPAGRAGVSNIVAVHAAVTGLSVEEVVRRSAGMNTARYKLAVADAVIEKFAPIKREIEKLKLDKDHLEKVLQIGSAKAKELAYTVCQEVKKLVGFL

Target | log2 fold change (erlotinib) | log2 fold change [1] | log2 fold change [2] | log2 fold change [3] | log2 fold change [4] | log2 fold change [5] | log2 fold change [6] | log2 fold change [7] | log2 fold change [8] | log2 fold change [9] | log2 fold change (IRAK-1-4 Inhibitor I) | log2 fold change (ibrutinib) | log2 fold change [10] | log2 fold change (ralimetinib) | log2 fold change [11] | log2 fold change [12] | log2 fold change [13] | log2 fold change (pinometostat) | log2 fold change [14] | log2 fold change [15]
VTI1A (UniProt Q96AJ9) | -0.07 | 0.026 | -0.037 | -0.014 | 0.015 | 0.087 | -0.055 | -0.002 | 0.019 | 0.005 | 0.095 | 0.012 | -0.009 | -0.111 | 0.019 | 0.005 | 0.028 | -0.016 | 0.028 | -0.01
VRK1 (UniProt Q99986) | 0.087 | -0.055 | 0.119 | -0.016 | 0.038 | -0.024 | -0.039 | 0.078 | -0.044 | -0.045 | -0.041 | 0.032 | 0.338 | -0.033 | -0.32 | -0.013 | 0.055 | -0.008 | -0.027 | 0.433 (active)
VTI1B (UniProt Q9UEU0) | 0.011 | -0.008 | -0.023 | -0.02 | 0 | 0.03 | -0.055 | -0.036 | 0.022 | 0.046 | -0.074 | 0.027 | -0.033 | -0.081 | 0.08 | -0.261 (active) | 0.002 | -0.057 | -0.001 | 0.012
WASHC2C, A0A096LPC5 | 0.095 | -0.224 | -0.016 | -0.006 | 0.204 | 0.113 | 0.111 | -0.071 | -0.069 | 0.08 | 0.01 | -0.005 | -0.159 | -0.035 | 0.085 | -0.214 | 0.057 | 0.008 | -0.033 | -0.125
TXNL1 (UniProt O43396) | -0.012 | 0.096 | 0.009 | -0.031 | -0.011 | -0.018 | 0.014 | 0.016 | -0.001 | -0.077 | -0.035 | -0.014 | -0.001 | -0.003 | -0.03 | -0.052 | 0.278 (active) | -0.029 | -0.027 | 0.038
WDR61 (UniProt Q9GZS3) | 0.021 | 0.066 | 0.051 | 0.027 | 0.057 | -0.016 | 0.01 | 0 | 0.077 | 0.026 | 0.037 | -0.015 | -0.057 | -0.049 | 0.008 | -0.016 | -0.009 | 0.028 | 0.013 | 0.004
UBC (UniProt P0CG48) | -0.007 | -0.021 | -0.004 | 0.011 | 0.024 | -0.044 | -0.054 | 0.009 | 0.043 | -0.041 | 0.022 | 0.027 | 0.033 | -0.064 | 0.008 | 0.167 | 0.296 (active) | 0.042 | -0.018 | 0.281 (active)
XRCC5 (UniProt P13010) | 0.103 | 0.178 | -0.012 | -0.038 | 0.079 | 0.037 | 0.11 | -0.039 | -0.059 | -0.139 | -0.264 | -0.104 | -0.214 | 0.083 | -0.175 | -0.505 (active) | 0.126 | -0.01 | 0 | -0.065
VPS35L (UniProt Q7Z3J2) | 0.011 | -0.004 | -0.072 | 0.025 | 0.044 | 0.059 | 0.014 | 0.012 | -0.047 | 0.071 | -0.012 | -0.006 | -0.028 | 0.05 | -0.097 | -0.046 | 0.036 | 0.043 | -0.013 | 0.024
TOM1 isoform 2 (UniProt O60784) | 0.012 | 0.014 | 0.107 | -0.04 | -0.006 | -0.016 | -0.053 | 0.004 | -0.023 | 0.014 | 0.101 | 0.013 | 0.028 | 0.071 | -0.017 | -0.302 | 0.033 | 0.023 | -0.006 | 0.16
WDR11 (UniProt Q9BZH6) | 0.103 | -0.081 | 0.145 | -0.004 | 0.115 | 0.067 | -0.168 | 0.005 | 0.091 | 0.023 | 0.009 | -0.112 | -0.01 | -0.068 | -0.018 | -0.056 | -0.047 | 0 | 0.069 | 0.065
TNPO1 (UniProt Q92973) | -0.032 | 0.08 | 0.038 | 0.011 | -0.006 | 0.016 | 0.008 | -0.027 | -0.001 | 0 | 0.01 | 0.001 | 0.043 | -0.01 | -0.029 | -0.193 | -0.011 | -0.006 | 0.032 | -0.231 (active)
WARS2 (UniProt Q9UGM6) | 0.069 | -0.016 | 0.034 | -0.094 | 0.033 | 0.006 | -0.032 | 0.031 | 0.027 | -0.027 | -0.016 | -0.075 | -0.031 | -0.017 | -0.144 | -0.204 | 0.016 | -0.053 | -0.026 | -0.004
TRIP10 (UniProt Q15642) | 0.052 | 0.015 | 0.203 | 0.022 | 0.013 | -0.025 | 0.044 | 0.011 | 0.013 | -0.026 | 0.007 | 0.002 | 0.009 | 0.001 | 0 | -0.022 | 0.007 | -0.007 | -0.009 | -0.02
XPO5 (UniProt Q9HAV4) | 0.011 | 0.103 | 0.105 | -0.005 | 0.011 | 0.016 | 0.023 | -0.019 | -0.024 | -0.001 | -0.004 | -0.027 | 0.032 | 0.001 | -0.141 | -0.21 | -0.021 | -0.01 | 0 | -0.204 (active)
WNK1 isoform 7 (UniProt Q9H4A3) | 0.043 | 0.014 | 0.012 | -0.003 | 0.026 | 0.006 | -0.046 | 0.021 | -0.028 | -0.02 | 0.015 | 0.01 | -0.213 | -0.045 | 0.017 | -0.005 | 0.476 (active) | 0.004 | -0.011 | 0.027
